Results as given in PubChem BioAssay (EPA / NIEHS).
Values joined by “and” are separate entries in the source; they are usually repeats but may differ in a detail not shown here. Equal values may be shown once. Active and inactive are the calls of the source. How the source made its calls: active means hit-call score of the fitted dose curve at least 0.9, where 1 is the maximum; inactive means score below 0.9.

These compounds were tested on Thrombomodulin, THBD (gene 7056) (assay: BSK_3C_Thrombomodulin: BioMAP Diversity Plus: 3C Assay for Thrombomodulin Biomarker Activity (AID 2283029)). Conditions: primary human endothelial cells (HUVEC); actives raise or lower the signal.
Method: BSK_3C is a cell-based, multiplexed-readout assay that uses umbilical vein endothelium, a human vascular primary cell, with measurements taken at 24 hours after chemical dosing in a 96-well plate.BSK_3C_Thrombomodulin is an assay component measured in the BSK_3C assay. It measures Thrombomodulin antibody related to regulation of gene expression using ELISA technology.Data from the assay component BSK_3C_Thrombomodulin was analyzed into 1 assay endpoint. This assay endpoint, BSK_3C_Thrombomodulin, was analyzed with bidirectional fitting relative to DMSO as the negative control and baseline of activity. Using a type of binding reporter, gain or loss-of-signal activity can be used to understand changes in the signaling as they relate to the gene THBD. Furthermore, this assay endpoint can be referred to as a primary readout, because this assay has produced multiple assay endpoints where this one serves a signaling function. To generalize the intended target to other relatable targets, this assay endpoint is annotated to the gpcr intended target family, where the subfamily is rhodopsin-like receptor.
The levels of cell surface (or secreted, indicated by the prefix "s") biomarker endpoints were measured by ELISA. Overt cytotoxicity to cells in confluent adherent cultures (all systems other than the BT system) was assessed by measuring total protein levels using sulforhodamine B (SRB) staining in parallel cultures at the time of biomarker measurements, indicated as SRB endpoints. For proliferation assays for adherent cell types, individual cell types are cultured at sub-confluence and relative cell numbers quantified by SRB staining at time points optimized for each system (48 h: 3C and CASM3C systems; 72 h: BT and HDF3CGF systems; 96 h: SAg system). SRB was performed by staining cells with 0.1% SRB after fixation with 10% TCA and reading wells at 560 nm.Viability and proliferation of PBMC (T cells) was quantified by Alamar Blue reduction for the SAg and BT systems. For PBMC viability (referred to as PBMC Cytotoxicity within the assay endpoint names), cells were plated (75,000/well in a 96-well plate) and then chemical samples added for 1 h before addition of activators, SEB and TSST-1 (20 ng/mL final concentration each). Cells were incubated for 90 h. Then, Alamar Blue (20 uL/well) (Invitrogen, Cat DAL1100) was added for 6 h, and the plates were read with a fluorescence microplate reader at 546/580 nm (excitation/emission). For PBMC proliferation, cells were plated and activated as above but incubated for only 16 h prior to addition of Alamar Blue. Plates were read after 6 h.
In the case of CC(C)(c1cc(Cl)c(O)c(Cl)c1)c1cc(Cl)c(O)c(Cl)c1, the AC50 is reported as 20 µM (active).
In the case of CCCC[N+](CCCC)(CCCC)CCCC, the outcome is reported as “inactive”.
For Nc1ccc(-c2ccc(N)c(N)c2)cc1N, the outcome was “inactive”.
With O=C(O)CCCc1ccc(N(CCCl)CCCl)cc1 the outcome was “inactive”.
For O=S(=O)(c1ccccc1)c1ccccc1, the outcome was “inactive”.
In the case of CC(C)(C)C(=O)CCl, the outcome is reported as “inactive”.
c1ccc(Nc2ccc3ccccc3c2)cc1 was tested, and the outcome was “inactive”.
N#CCCCCC#N was tested, and the outcome was “inactive”.
In the case of O=c1c2ccccc2c(=O)c2c1cc(Cl)c1[nH]c3c([nH]c12)c(Cl)cc1c(=O)c2ccccc2c(=O)c13, the outcome is reported as “inactive”.
CCCOC(=O)c1ccccc1C(=O)OCCC was tested, and the outcome was “inactive”.
CCC(C)c1cc([N+](=O)[O-])cc([N+](=O)[O-])c1OC(=O)C=C(C)C (stereo not drawn) was tested, and the outcome was “inactive”.
With CC(=O)/C=C/c1ccccc1 the outcome was “inactive”.
In the case of Clc1ccc(-c2ccccc2)cc1, the outcome is reported as “inactive”.
O=P1(NCCCl)OCCCN1CCCl (stereo not drawn) was tested, and the outcome was “inactive”.
CCCCCCCCCCCC#N was tested, and the outcome was “inactive”.
For O=c1[nH]c(Cl)c(Cl)cc1Cl, the outcome was “inactive”.
In the case of Cc1ccc(OP(=O)(Oc2ccc(C)cc2)Oc2ccc(C)cc2)cc1 (tested in a mixture with another compound), the AC50 is reported as 3.59 µM (active).
CNC(=O)Oc1cc(C)c(SC)c(C)c1 was tested, and the outcome was “inactive”.
In the case of CC(C)CCCCCCCOC(=O)c1ccccc1C(=O)OCCCCCCCC(C)C, the outcome is reported as “inactive”.
CC(C)(C)C(O)C(Oc1ccc(-c2ccccc2)cc1)n1cncn1 (stereo not drawn) was tested, and the outcome was “inactive”.
C=CCN(CC=C)C(=O)C(Cl)Cl was tested, and the outcome was “inactive”.
Oc1ccc(C2(c3ccc(O)cc3)c3ccccc3-c3ccccc32)cc1 was tested, and the AC50 was 5.01 µM (active) and 11.3 µM (active).
In the case of [Cd+2].[Cl-].[Cl-], the outcome is reported as “inactive”.
In the case of O=[N+]([O-])C=Cc1ccccc1, the outcome is reported as “inactive”.
In the case of CC(C)CCCCCCCOP(=O)(Oc1ccccc1)Oc1ccccc1, the AC50 is reported as 20 µM (active).
O=C1C(Cl)=C(Cl)C(=O)C(Cl)=C1Cl was tested, and the AC50 was 5.02 µM (active).
In the case of O=[N+]([O-])O, the outcome is reported as “inactive”.
In the case of O=[N+]([O-])c1ccc(Cl)cc1, the outcome is reported as “inactive”.
With O=C1C=CC(=O)C=C1 the outcome was “inactive”.
COc1ccc(CO)cc1 was tested, and the outcome was “inactive”.
In the case of COCC(=O)N(c1c(C)cccc1C)N1CCOC1=O, the outcome is reported as “inactive”.
With O=C(CCl)c1ccccc1 the outcome was “inactive”.
With CC(C)COP(=O)(OCC(C)C)OCC(C)C the outcome was “inactive”.
C=CC(=O)OCC(CC)CCCC (stereo not drawn) was tested, and the AC50 was 3.97 µM (active).
With Oc1cc(Cl)ccc1Cl the outcome was “inactive”.
In the case of CCc1cc(C)cc(CC)c1-c1c(OC(=O)C(C)(C)C)n2n(c1=O)CCOCC2, the outcome is reported as “inactive”.
In the case of CC1(C)[C@H](C(=O)O[C@H](C#N)c2cccc(Oc3ccccc3)c2)[C@@H]1C=C(Br)Br, the outcome is reported as “inactive”.
With COC(C)(C)CCC[C@H](C)C/C=C/C(C)=C/C(=O)OC(C)C the outcome was “inactive”.
